JMJD2A Tudor = inhibitors of human JMJD2A Tudor domain; AID 504339; O75164; 390,000 tested, 4.4% active; Potency, µM (titrated, usually from 114 µM), without a hit: at the highest dose activity change, negative = inhibition, hits mostly inhibitors; AlphaScreen JMJD2A-Tudor / H3K4me3 peptide binding; also: % is scaled to controls: 0 for no effect and ±100 for the full control effect; nearly all actives have a fitted effect of over 50% in size
HP1b binding inh = inhibitors of HP1-beta chromodomain binding to methylated histone tails | AID 540317 | 390,000 tested, 0.56% active | Potency, µM (highest dose often 114 µM), without a hit: at the top dose activity change, negative = inhibition, most hits filed as inhibitors | AlphaScreen HP1-beta / biotin-H3K9me3 peptide binding; also: nearly all actives have a fitted effect of over 70% in size
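HP1-beta protein (50 nM final) preincubated 30 min at room temperature with biotinylated H3(1-18)K9me3 peptide (50 nM) in PBS pH 7.4, 0.01% Tween-20, then compound added for 30 min. AlphaScreen streptavidin donor/nickel chelate acceptor beads (10 ug/mL final), 30 min dark, luminescence read.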
G9a inh = inhibitors of human histone lysine methyltransferase G9a. Q96KQ7. G9a H3K9 monomethylation, AlphaScreen, 2 h. Potency, µM (doses to about 102 µM), for inactives: at the top dose activity, negative = inhibition, most hits filed as inhibitors. 350,000 tested, 8.8% active. AID 504332; also: % is scaled to controls: 0 for no effect and ±100 for the full control effect; nearly all actives have a fitted effect of over 75% in size
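Signal arises when biotinylated H3K9 peptide, once monomethylated, bridges streptavidin donor and antibody-captured acceptor beads. Enzyme at 20 nM was preincubated 15 min with test compounds; peptide 500 nM and SAM 20 uM then reacted for 2 h.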
BAZ2B inh = BAZ2B (human) inhibition; Q9UIF8; AlphaScreen BAZ2B-H3K14Ac peptide displacement; Potency, µM (titrated, usually from 114 µM), without a hit: top-dose activity change, negative = inhibition, hits mostly inhibitors; 360,000 tested, 4.4% active; also: % is scaled to controls: 0 for no effect and ±100 for the full control effect; nearly all actives have a fitted effect of over 60% in size
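Protein-peptide AlphaScreen: BAZ2B 50 nM, b-H3K14Ac 50 nM, 1x PBS pH 7.4 + 0.01% Tween-20. Preincubation 30 min RT; cpd 30 min RT (top 110 uM); beads 20 min RT, light-protected.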
GLS inhibitor = glutaminase GLS (human) inhibition. O94925. GLS enzymatic activity, qHTS titration. Potency, µM (top dose mostly 45.5 µM), for inactives: at the highest dose activity change, negative = inhibition, most hits filed as inhibitors. 410,000 tested, 0.21% active. AID 624170; also: % is scaled to controls: 0 for no effect and ±100 for the full control effect
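Coupled fluorescence readout: glutamate oxidase/HRP/Amplex Red detect glutamate formed by hKGA from L-glutamine (1 mM solution added). Buffer 45 mM KH2PO4 pH 8.2, 0.02% Tween-20; reads at t0 and 30 min RT.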
* hit, by the source's call; u = inconclusive; x = no result shown; [ ] = dose if it differs, or a comment. A selection: hits, their analogues and other compounds. The true share with any hit is near 10%. Calls follow the shape of the dose curve; as a rule, active = well fitted curve in the direction sought with a large enough effect; inconclusive = small, poorly fitted or top-dose-only effect, or another doubt; inactive = no such curve, though single readings can be large; an effect the other way counts as inactive or inconclusive. Potency is read from the fitted curve at half-maximal effect.

SMILES	JMJD2A Tudor	HP1b binding inh	G9a inh	BAZ2B inh	GLS inhibitor
CCOC(=O)CC1C(=O)NCCN1C(=S)NC(=O)c1ccccc1OC (stereo not drawn)	28µM*	-12%	x	-1%	12%
COc1ccc(Cl)cc1-c1n[nH]c(=S)n1Cc1ccccc1	-32%	37%	3.2µM*	-7%	-24%
Cc1nn(CC2CC2)c(=O)n1-c1ccc(Oc2ccccc2)cc1	-12%	14%	-2%	-10%	-2%
CCSc1nnc(NC(=O)C(CC)(C(F)(F)F)C(F)(F)F)s1	-30%	43%	50µM*	u	-3%
O=C(CC1S/C(=N/N=C2CCCCCC2)NC1=O)Nc1ccccc1F (stereo not drawn)	1%	55%	26%	-2%	-13%
COc1ccccc1N/C(N)=N/c1nc(CSc2ccc(C)cc2)cc(=O)[nH]1	79µM*	-12%	0%	-28%	8%
COc1cc(-c2nnc(SCC(=O)NC3CCCC3)n2C)cc(OC)c1O	-2%	51%	79µM*	-8%	7%
CCCCCCCCCCCCCCC(O)C[N+](C)(CCO)CCO (stereo not drawn)	-15%	10%	x	x	-19%
CCN(CC)CCNC(=O)c1c(O)c2cccc3c2n(c1=O)CCC3	-20%	10%	56µM*	-13%	-6%
C=CCn1c(C)cc(-c2csc(NC(=O)C3=COCCO3)n2)c1C	-23%	-9%	45µM*	-34%	-9%
O=C(COc1ccc(C(=O)NCC2CCCO2)cc1)Nc1cccc(C(F)(F)F)c1 (stereo not drawn)	-8%	33%	u	5%	5%
O=c1oc2ccccc2c(O)c1C=Nc1cccnc1	u	-12%	50µM*	-23%	-17%
O=C1CCC(=O)N1CO	x	x	-21%[12.7 µM]	x	0%
COC(=O)c1sc(N2C(=O)C(O)=C(C(=O)c3ccc(C)o3)C2c2ccc([N+](=O)[O-])cc2)nc1C (stereo not drawn)	u	10%	u	-6%	-16%
COc1ccc(Oc2nc(-c3ccccn3)nc3ccccc23)cc1	u	6%	x	-16%	u
CC(Sc1nnc(NCc2ccccc2)s1)C(=O)Nc1ccc2c(c1)C(=O)c1ccccc1C2=O (stereo not drawn)	u	-16%	3.2µM*	u	-3%
O=C(c1csnn1)N1CCC2(CC1)CCN(c1ccccn1)CC2	x	x	-1%[12.7 µM]	x	x
CC[n+]1c(/C=C/Nc2ccccc2)sc2ccccc21	-18%	19%	7.9µM*	-6%	22%
CCOC(=O)c1ccc(N=c2ssnc2Cl)cc1	14µM*	7.9µM*	1.8µM*	28µM*	13µM*
Fc1ccc(OCCCCCCN2CCCC2)cc1	-19%	13%	0%[59 µM]	6%	-3%
COc1ccccc1CCNC(=O)c1ccc(C)o1	-21%	46%	0%[12.7 µM]	-5%	2%
CCCN(CCC)CCNC(=O)c1cc2c(=O)n(C)c3ccccc3c2n1C	35µM*	14%	u	-1%	12%
CN(c1ccccc1)S(=O)(=O)c1cccc(NC(=O)CN2C(=O)NC3(CCCC3)C2=O)c1	-14%	13%	56µM*	4%	0%
Cc1nn(-c2cc(N3CCCCC3)ccc2[N+](=O)[O-])c(=O)c2ccccc12	u	-5%	u	-18%	-1%
O=C(NC1CC1)c1cccc(Nc2ccc(-c3ccc4c(c3)OCCO4)nn2)c1	-26%	-11%	-11%[12.7 µM]	0%	15%
SMILES	JMJD2A Tudor	HP1b binding inh	G9a inh	BAZ2B inh	GLS inhibitor
COC(=O)c1ccc(C2/C(=C(\O)c3ccc4c(c3)OCCO4)C(=O)C(=O)N2CCCN2CCOCC2)cc1 (stereo not drawn)	-5%	34%	u	-14%	-9%
CC1CCCCC1NCC(=O)Nc1ccccc1-c1ccccc1 (stereo not drawn)	-13%[11.4 µM]	-14%	6.3µM*	u	-4%
Cc1ncc(C[n+]2csc(CCOC(=O)C34CC5CC(CC(C5)C3)C4)c2C)c(N)n1	-5%[11.4 µM]	39%	-3%	-34%	-4%
CC1=CN2C(=N)/C(=C/c3ccc(Sc4ccc(C)cc4)o3)C(=O)N=C2S1	-23%	28µM*	25µM*	22µM*	-1%
CCCCN(C)CCn1c(=S)[nH]c2ncccc2c1=O	u	-12%	50µM*	3%	26%
CC1=CC(C)(C)NC(=S)N1c1ccc(C)cc1C	-16%	21%	6%[59 µM]	-19%	4%
CCCCC(CC)C(=O)Nc1ccccc1C(=O)NC(C)C (stereo not drawn)	-17%	11%	-5%[12.7 µM]	6%	1%
CCOc1ccc(OCCC(=O)OCC(=O)Nc2ccc3c(c2)OCO3)cc1	-35%	-20%	45µM*	-38%	0%
Clc1ccc(NCc2ccsc2)cc1	x	x	x	-8%	x
O=C1C(c2ccccc2)CN1Cc1ccccc1 (stereo not drawn)	x	x	x	x	-4%
Cc1ccc(NC(=S)NNc2ccc([N+](=O)[O-])cc2S(=O)(=O)Nc2ccccc2C(=O)O)cc1C	50µM*	u	11µM*	11µM*	u
Cc1ccc(S(=O)(=O)Nc2cc(-c3ccccc3)nn2C)cc1Cl	-18%	10%	x	-12%	4%
CCOC(=O)COc1ccc(Br)cc1/C=C1\SC(N)=NC1=O	-32%	4%	x	u	1%
COc1ccccc1Nc1c2c(nc3ccc(NC(=O)c4cccc(F)c4)cc13)CCCC2	u	-7%	u	u	1%
COCc1ccc(C(=O)N2CCCC(Nc3ccc(C(C)C)cc3)C2)o1 (stereo not drawn)	-34%	-10%	45µM*	u	2%
S=c1sc2ccccc2n1CCc1ccncc1	-11%	45%	3%[2.33 µM]	-3%	0%
O=C(NCCc1ccccc1)c1cnc2sc(N3CCCCC3)nn2c1=O	-9%	36%	-7%[59 µM]	-5%	8%
COc1ccc(/C=N/NC(=O)CN2CCCCCCC2)c(C)c1C	5µM*	u	8.9µM*	56µM*	29%
COc1ccc(-c2nnc3c4ccccc4c(-c4ccccc4)nn23)cc1	-11%	36%	-2%[59 µM]	-4%	-1%
Cc1ccc(S(=O)(=O)NCCCCCC(=O)Nc2nccs2)cc1	u	8%	11µM*	79µM*	3%
COc1cccc(Nc2nc(N)c([N+](=O)[O-])c(NCc3ccccc3)n2)c1	u	u	45µM*	u	10%
CCN(CC)c1ccc(/C=N/Nc2ccc(C)cc2)c(O)c1	-1%	21%	1.8µM*	45µM*	2%

Compound activity: PubChem, National Center for Advancing Translational Sciences (NCATS)
